Results as given in PubChem BioAssay.
Activity calls are given as the source filed them. Unless noted, the rule behind the calls is not given here.

Tests used:
[1] = HepG2 liver cancer cell viability effects, profiling panel, resazurin fluorescence, 24 h, PK04 Diversity Set (AID 1172); conditions: higher = more signal
[2] = basal S. cerevisiae growth modulation, no modifier, primary screen, OD600, strain BY4716, 24 h, basal condition (AID 1173); conditions: OD600, 24 h, higher = more signal, called active from +8 up or from −8 down
[3] = MM1S myeloma cell viability, profiling panel, resazurin fluorescence, basal, 24 h, PK04 Diversity Set (AID 1174); conditions: higher = more signal, called active from +8 up or from −8 down;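 note: MM1S multiple myeloma cell line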
[4] = target: Dihydroorotate dehydrogenase (quinone), mitochondrial (Plasmodium falciparum (isolate 3D7)) (UniProt Q08210); experiment: PfDHODH enzyme inhibitors, primary screen, biochemical, C-terminal His tag, absorbance 600 nm (AID 1175); conditions: DCIP absorbance 600 nm, higher = more signal, called active from +8 up or from −8 down;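 note: recombinant parasite enzyme with a five histidine tag at its C terminus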
Sequence of Dihydroorotate dehydrogenase (quinone), mitochondrial (Plasmodium falciparum (isolate 3D7)) (Q08210 whole entry, looked up): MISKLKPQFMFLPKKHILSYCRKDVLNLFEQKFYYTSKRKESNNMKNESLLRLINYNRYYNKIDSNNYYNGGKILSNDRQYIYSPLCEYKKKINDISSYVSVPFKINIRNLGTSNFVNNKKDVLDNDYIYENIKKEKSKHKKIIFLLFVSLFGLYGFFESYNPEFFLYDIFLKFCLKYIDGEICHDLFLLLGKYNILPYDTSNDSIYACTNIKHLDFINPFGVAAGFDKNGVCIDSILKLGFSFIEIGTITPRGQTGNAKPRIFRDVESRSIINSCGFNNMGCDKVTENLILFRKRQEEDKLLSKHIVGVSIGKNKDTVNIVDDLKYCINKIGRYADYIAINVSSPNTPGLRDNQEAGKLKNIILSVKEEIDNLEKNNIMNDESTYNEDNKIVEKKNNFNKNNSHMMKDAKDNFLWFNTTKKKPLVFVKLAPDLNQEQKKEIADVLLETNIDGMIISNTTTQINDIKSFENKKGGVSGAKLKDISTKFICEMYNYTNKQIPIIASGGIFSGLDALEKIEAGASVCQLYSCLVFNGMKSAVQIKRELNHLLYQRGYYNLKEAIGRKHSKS

[5] = P. aeruginosa biofilm formation inhibitors, primary screen, strain PAO1, LB-PBS medium, absorbance 600 nm (AID 1176); conditions: P. aeruginosa PAO1 growth/biofilm, A600, 12 h; higher = more signal
[6] = S. cerevisiae RM11-1a growth modifiers, primary screen, strain RM11-1a, OD600, basal, 24 h (AID 1177); conditions: OD600, 24 h, higher = more signal, called active from +8 up or from −8 down;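 note: cultures grown under basal conditions with no added stressor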
[7] = E. coli acrAB mutant growth effects, primary screen, E. coli filamentation inducers, strain DRC39, OD650, 24 h (AID 1178); conditions: higher = more signal, called active from +8 up or from −8 down;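 note: growth measured as culture turbidity by optical density at 650 nm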
[8] = E. coli acrAB mutant growth effects, primary screen, E. coli filamentation inducers, strain DRC39, OD650, 48 h (AID 1179);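 note: screen aims at cell division blockers that make cells filament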; conditions: E. coli DRC39 delta-acrAB growth, higher = more signal, called active from +8 up or from −8 down
[9] = RPMI8226 myeloma cell viability, profiling panel, resazurin fluorescence, basal, 24 h, PK04 Diversity Set (AID 1180); conditions: higher = more signal;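 note: RPMI8826 multiple myeloma cell line at 5000 cells per well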
[10] = target: E3 ubiquitin-protein ligase XIAP (Homo sapiens) (UniProt P98170); experiment: XIAP binders, primary screen, biophysical, small-molecule microarray, fluorescence 635 nm (AID 1181); conditions: small-molecule microarray binding, higher = more signal;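 note: score merges 667 nm emission and signal to noise over triplicate slides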
Sequence of E3 ubiquitin-protein ligase XIAP (Homo sapiens) (P98170 whole entry, looked up): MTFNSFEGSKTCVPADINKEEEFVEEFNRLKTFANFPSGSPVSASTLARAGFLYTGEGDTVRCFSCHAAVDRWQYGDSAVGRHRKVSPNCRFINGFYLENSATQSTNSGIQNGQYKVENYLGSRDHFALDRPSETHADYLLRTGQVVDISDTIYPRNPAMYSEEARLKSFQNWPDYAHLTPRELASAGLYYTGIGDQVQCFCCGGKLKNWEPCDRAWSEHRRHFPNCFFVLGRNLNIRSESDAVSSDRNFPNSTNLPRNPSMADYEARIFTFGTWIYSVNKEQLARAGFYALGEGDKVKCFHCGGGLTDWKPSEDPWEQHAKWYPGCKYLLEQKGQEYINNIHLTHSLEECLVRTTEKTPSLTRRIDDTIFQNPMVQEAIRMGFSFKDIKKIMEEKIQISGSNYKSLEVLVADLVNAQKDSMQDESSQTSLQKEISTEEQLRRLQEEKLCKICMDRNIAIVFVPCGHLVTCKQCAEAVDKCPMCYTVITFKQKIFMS

[11] = test system: XIP peptide (Xip251-270) binding; experiment: small-molecule binders of XIP peptide, primary screen, biochemical, small-molecule microarray, fluorescence 635/667 nm, 0.1 µg/mL protein (AID 1182); conditions: fluorescent protein binding, 635 nm, higher = more signal, called active from +8 up or from −8 down
XIP peptide (Xip251-270) = experiment: small-molecule binders of XIP peptide, primary screen, biochemical, small-molecule microarray, fluorescence 635/667 nm, 0.5 µg/mL protein (AID 1183); conditions: small-molecule microarray binding, fluorescence 635 nm; higher = more signal
[12] = Plasmodium falciparum growth inhibition, primary screen, strain 3D7, DAPI fluorescence, 100 nL (AID 1184);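 note: parasites grown inside human red blood cells in medium with human serum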; conditions: P. falciparum 3D7 growth, 3 d, higher = more signal
[13] = target: Homeobox protein Hox-A13 (Mus musculus) (UniProt Q62424); experiment: inhibitors of HoxA13-DNA binding, primary screen, biochemical, fluorescence polarization, labeled oligonucleotide (AID 1185); conditions: 15 min, higher = more signal, called active from +8 up or from −8 down
Sequence of Homeobox protein Hox-A13 (Mus musculus) (Q62424 whole entry, looked up): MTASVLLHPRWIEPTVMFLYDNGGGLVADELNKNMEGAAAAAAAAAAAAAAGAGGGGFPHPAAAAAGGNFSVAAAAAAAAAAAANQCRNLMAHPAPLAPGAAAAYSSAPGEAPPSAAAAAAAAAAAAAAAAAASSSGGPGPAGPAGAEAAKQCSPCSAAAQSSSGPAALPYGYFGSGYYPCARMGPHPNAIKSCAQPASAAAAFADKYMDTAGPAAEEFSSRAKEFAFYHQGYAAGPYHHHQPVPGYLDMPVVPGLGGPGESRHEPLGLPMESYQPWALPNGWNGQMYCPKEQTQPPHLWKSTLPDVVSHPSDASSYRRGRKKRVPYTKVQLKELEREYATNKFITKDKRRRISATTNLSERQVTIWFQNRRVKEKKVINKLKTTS

[14] = inhibitors of hydroxyurea-induced Chk1 phosphorylation, primary screen, imaging, HeLa, phospho-Chk1 antibody, percent positive cells (AID 1186); conditions: hydroxyurea-induced phospho-Chk1 immunofluorescence imaging, higher = more signal
[15] = inhibitors of hydroxyurea-induced Chk1 phosphorylation, primary screen, imaging, HeLa, phospho-Chk1 nuclear intensity (AID 1187); conditions: hydroxyurea-induced phospho-Chk1 immunofluorescence imaging, higher = more signal

SMILES | z-score [1] | z-score [2] | z-score [3] | composite z-score [4] | z-score [5] | z-score [6] | z-score [7] | z-score [8] | z-score [9] | composite z-score [10] | composite z-score [11] | composite z-score (XIP peptide (Xip251-270)) | z-score [12] | z-score [13] | z-score [14] | z-score [15]
CO[C@H]1O[C@H](CO)[C@@H](OC(=O)Nc2ccccc2)[C@H](OC(=O)c2cc3ccccc3[nH]2)[C@H]1OC(=O)c1cc2ccccc2[nH]1 | -1.09 | -0.388 (inactive) | -1.59 (inactive) | -0.49 (inactive) | 0.125 (inactive) | -0.643 (inactive) | 1.54 (inactive) | 1.45 (inactive) | -1.64 | 0.246 | 2.41 (inactive) | 0.783 | -1.83 | -4.4 (inactive) | -0.389 (inactive) | -0.562 (inactive)
CC(C)(C)OC(=O)CC[C@@]1(C(=O)NCC(O)CO)N=C(c2ccc(OCCCO)cc2)O[C@@H]1c1ccccc1CN=[N+]=[N-] (some centres undefined) | 0.507 | -0.215 (inactive) | -0.0579 (inactive) | 0.345 (inactive) | 0.869 (inactive) | -0.181 (inactive) | 0.642 (inactive) | -0.154 (inactive) | 0.126 | 0.153 | -0.246 (inactive) | 0.57 | -0.711 | -5.44 (inactive) | 0.436 (inactive) | 0.71 (inactive)
COc1ccc(C#Cc2ccc3c(c2)[C@]2(C(=O)N3)[C@H](C(=O)O)[C@H]3C(=O)O[C@H](c4ccccc4)[C@H](c4ccccc4)N3[C@@H]2c2ccc(O)cc2)cc1 | -0.704 | -1.07 (inactive) | 0.239 (inactive) | -4.06 (inactive) | 0.381 (inactive) | 0.128 (inactive) | -0.0897 (inactive) | -0.94 (inactive) | -0.152 | -0.209 | 1.14 (inactive) | -0.516 | -1.47 | -6.25 (inactive) | -0.366 (inactive) | -0.651 (inactive)
O=C1NC(=O)C2C1C=CC(C(O)c1ccco1)N2Nc1ccc(Cl)cc1Cl (centres undefined) | -2.04 | -17 (active) | -1.41 (inactive) | 0.893 (inactive) | 0.711 (inactive) | -5.34 (inactive) | -0.725 (inactive) | -1.86 (inactive) | -1.28 | 0.257 | -0.101 (inactive) | 0.634 | -0.461 | -5.4 (inactive) | 0.54 (inactive) | 0.408 (inactive)
CCCC[C@@H]1C[C@H]1[C@@H](NC(=O)c1cccs1)c1ccccc1C(F)(F)F | -0.119 | 0.866 (inactive) | -0.186 (inactive) | -0.271 (inactive) | 0.591 (inactive) | 0.742 (inactive) | -0.561 (inactive) | -0.469 (inactive) | 0.276 | 0.99 | 0.269 (inactive) | 0.305 | -1.27 | 0.322 (inactive) | -0.0139 (inactive) | 0.364 (inactive)
C=CC[C@H](OC(=O)Nc1ccc(SC)cc1)c1ccc(O)c2ccccc12 | -1.26 | -16.6 (active) | -6.71 (inactive) | -6.87 (inactive) | 1.44 (inactive) | -20.3 (active) | -0.146 (inactive) | -0.772 (inactive) | -5.02 | 0.104 | 1.07 (inactive) | 0.728 | -0.922 | -1.35 (inactive) | -0.0114 (inactive) | 0.142 (inactive)
O=C(NCCN1CCOCC1)[C@@H]1c2ccccc2C(=O)N(Cc2ccccc2Cl)[C@H]1c1ccc(CO)cc1 | -0.0211 | 0.199 (inactive) | -1.21 (inactive) | -0.0473 (inactive) | 0.0993 (inactive) | 0.593 (inactive) | 0.447 (inactive) | 0.865 (inactive) | -0.831 | 0.0178 | -0.121 (inactive) | -0.209 | -0.879 | -4.26 (inactive) | -0.0685 (inactive) | 0.227 (inactive)
COc1ccc([C@H]2OC[C@@H]3C[C@H](Cc4ccccc4)C(=O)N32)cc1 | -0.195 | -3.69 (inactive) | 0.229 (inactive) | -0.0327 (inactive) | -0.145 (inactive) | 0.248 (inactive) | -0.278 (inactive) | -0.818 (inactive) | -0.627 | -0.152 | -0.299 (inactive) | 0.0713 | 0.877 | -0.716 (inactive) | 0.311 (inactive) | 0.0211 (inactive)
CN(C)CCCCCCNC(=O)[C@@H]1C[C@@H]2C(=O)N3CCC[C@H]3C(=O)N2[C@@H]1c1cccc(OCCO)c1 | -2.4 | 0.451 (inactive) | -0.727 (inactive) | -0.595 (inactive) | -0.267 (inactive) | 0.363 (inactive) | 0.0047 (inactive) | -0.391 (inactive) | -0.946 | -0.0062 | 2.52 (inactive) | 0.872 | 0.517 | -2.94 (inactive) | 0.0537 (inactive) | -0.055 (inactive)
